Screening data (PubChem)
ATXN viability = cell viability loss in ATXN counter-screen. actives 0.49% (n = 400,000). S2 cells (HEK-293 line with an ATXN2-luciferase reporter) viability, CellTiter-Fluor protease fluorescence, 24 h. Potency, µM (doses to about 56.7 µM), most hits filed as cytotoxic; note: nearly all actives have a fitted effect of over 40% in size
HepG2 viability = kills HepG2 cells in TGF-b inhibitor counter-screen; AID 588856; HepG2 CAGA-GFP viability, ATP luminescence, 18 h; actives 0.76% (n = 410,000); Potency, µM (titrated, usually from 46.1 µM), for inactives: at the highest dose activity change, negative = cytotoxicity, most hits filed as cytotoxic
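HepG2 CAGA-GFP cells (1000/well, DMEM with 1% FBS) received compound, then TGF-beta at 500 pg/mL final, and were incubated 18 hours at 37 degrees C. Viability was read by CellTiter-Glo luminescence. Media-only wells were set as complete cell-killing and DMSO as no toxicity.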
TGFb inhibitor = inhibitors of TGF-b signaling | Potency, µM (titrated, usually from 46.1 µM), for inactives: top-dose activity, negative = inhibition, most hits filed as inhibitors | actives 1.2% (n = 410,000) | HepG2 CAGA-GFP TGF-b/SMAD3 reporter, GFP fluorescence, 18 h; TGF-beta stimulated, 500 pg/mL final; note: % is set by controls: 0 for no effect and ±100 for the full control effect; nearly all actives have a fitted effect of over 65% in size
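First, reporter cells (HEPG2 CAGA-GFP) rested 2 h at 37 degrees C. Next, compounds were pinned in and TGF-beta added to 500 pg/mL final. After 18 h, GFP was imaged per cell and summed per well.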
ATXN2 expr inh = inhibitors of ATXN2 expression | HEK-293 ATXN2-luciferase reporter, luminescence, 24 h | Potency, µM (highest dose often 57 µM), without a hit: at the highest dose activity change, negative = inhibition, hits mostly inhibitors | actives 0.72% (n = 360,000); note: % is set by controls: 0 for no effect and ±100 for the full control effect; nearly all actives have a fitted effect of over 55% in size
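qHTS (up to 57 uM final) was run with 24 h compound exposure of reporter cells at 37 °C. Each well was multiplexed: SteadyGlo luminescence measured ATXN2-luciferase expression after a fluorogenic Gly-Phe-AFC viability readout (25 uM final).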
DT40 TDP1 CPT = growth inhibition of DT40 Tdp1-/-;hTDP1 cells with camptothecin (screen for TDP1 inhibitors). chicken DT40 Tdp1-/-;hTDP1 cells + 20 nM CPT, ATP luminescence, 48 h. Potency, µM (top dose mostly 46.2 µM), for inactives: at the highest dose activity change, negative = growth inhibition, usual class: inhibitors. actives 12% (n = 420,000). AID 686979; note: % is set by controls: 0 for no effect and ±100 for the full control effect; nearly all actives have a fitted effect of over 55% in size
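Chicken DT40 Tdp1-/- cells complemented with human TDP1, 400 cells/well, exposed to compounds plus 20 nM camptothecin for at least 48 h at 37 C; viability read as ATP content by CellTiter-Glo luminescence.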
DT40 TDP1 no CPT = qHTS for Inhibitors of human tyrosyl-DNA phosphodiesterase 1 (TDP1): qHTS in cells in absence of CPT; DT40 Tdp1-/- hTDP1 cells, no CPT, ATP luminescence, 48 h; Potency, µM (series often up to 46.2 µM), inactives show at the top dose activity change, negative = growth inhibition, most hits filed as inhibitors; actives 15% (n = 420,000); AID 686978, 2013; note: % is set by controls: 0 for no effect and ±100 for the full control effect; nearly all actives have a fitted effect of over 55% in size
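Compound effects on proliferation are scored in DT40 Tdp1-/-;hTDP1 cells in the absence of CPT. ATP levels (CellTiter-Glo luminescence) are recorded after a ≥48 hr, 37 °C incubation.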
* = called active by the depositor; i = inactive; ? = inconclusive; / = no result given. The list is not random: actives were taken first. Their share in the collection is about 17%. Calls come from the whole dose curve; as a rule, active = well fitted curve in the direction sought with a large enough effect; inconclusive = small, poorly fitted or top-dose-only effect, or another doubt; inactive = no such curve, though single readings can be large; an effect the other way counts as inactive or inconclusive. Potency is the fitted concentration of half-maximal effect.

SMILES | ATXN viability | HepG2 viability | TGFb inhibitor | ATXN2 expr inh | DT40 TDP1 CPT | DT40 TDP1 no CPT
O=C(Nc1nnc(SCCN2CCOCC2)s1)C1CC(=O)N(c2ccccc2)C1 (stereo not given) | i | -2.2% | -14.3% | -3.1% | 6.3% | -3.5%
O=C(CN1CCN(S(=O)(=O)N2CCOCC2)CC1)Nc1ccc(Cl)c(Cl)c1 | i | -26.2% | -12.7% | -26.1% | ? | 16.4µM*
C#C[C@]1(OC(C)=O)CCC2C3CCC4=CC(=O)CCC4C3CC[C@]21C (stereo not given in full) | / | / | / | / | 0.206µM* | 16.4µM*
COc1ccc(C(C)(O)c2nc(-c3ccc(S(C)(=O)=O)cc3)cs2)cc1 (stereo not given) | i | 2.7% | 10.7% | -14.7% | ? | 23.1µM*
COc1cc(OC)cc(C(=O)Nc2ccc(N3CCN(C(=O)c4cccs4)CC3)cc2)c1 | i | -22.5% | ? | -21.2% | 5.8µM* | 5.17µM*
CCc1nc2c(OCCOc3ccc(F)cc3)cccn2c1N(C=O)Cc1ccccc1 | i | -19.1% | -16.3% | 0.0% | 20.6µM* | ?
COc1ccc(S(=O)(=O)N2CCOC2CNC(=O)C(=O)NCc2ccco2)cc1 (stereo not given) | i | 8.1% | 8.0% | 1.3% | -29.0% | -27.3%
Cc1cccc(NC(=O)CSc2nncn2C)c1 | i | -3.4% | 35.8% | 1.0% | -10.7% | 11.9%
C/C(=N\Nc1cc(-c2ccccc2)nc(-c2ccc(Br)cc2)n1)c1cccc(N)c1 | i | -33.1% | ? | 6.1% | 25.9µM* | ?
COc1ccc(CNCc2ccccc2[N+](=O)[O-])cc1OC | i | 2.9% | -3.0% | / | -11.0% | ?
CC(C)(C)Nc1c2ccccc2nc2ccccc12 | i | -14.7% | ? | -9.8% | 20.6µM* | 18.4µM*
O=C(Nc1nnc(-c2ccco2)o1)c1ccc(Cl)cc1 | i | -28.3% | 4.9% | -35.0% | ? | 13µM*
Cc1ccc(N(CC(=O)NCC2CCCO2)S(=O)(=O)c2ccccc2)c(C)c1 (stereo not given) | i | -5.2% | 0.1% | -9.2% | -12.3% | -8.9%
O[C@H]1C[C@H](c2ccc(Cl)cc2)N(Cc2cccs2)C[C@@H]1n1cc(-c2ccc(F)cc2)nn1 | / | -112.9% | ? | 31.6µM* | ? | ?
COc1ccccc1C(=O)Nc1nc(-c2ccccc2)ns1 | i | -19.2% | 1.9% | 41.1% | -29.3% | 23.1µM*
Cc1oc2c(c1C(=O)Nc1cccc(Br)c1)C1=NCCN1C=N2 | i | -20.8% | 2.9% | -4.4% | -6.0% | -8.3%
Cc1cccn2c(=O)c3cc(S(=O)(=O)c4ccccc4)c(=N)n(CC4CCCO4)c3nc12 (stereo not given) | i | 20.3% | 39.0% | -9.9% | ? | 11.6µM*
COc1ccc(OC)c(NC(=O)CCNS(=O)(=O)c2ccc3[nH]c(=O)oc3c2)c1 | ? | 22.6% | -4.1% | -9.0% | -1.2% | 17.3%
COc1cccc(CNC(=O)C2CCCN(c3nn4c(=O)cc(C)nc4s3)C2)c1 (stereo not given) | i | -10.4% | ? | 2.3% | 2.9% | -4.5%
Nc1ccc(C(=O)N2CC3CC(CN(Cc4ccccc4)C3)C2)cc1 | i | / | / | 0.3% | / | /
COc1cc(N/C(N)=N/c2nc(C)cc(C)n2)c(OC)cc1Cl | i | -35.8% | -13.6% | -34.6% | 14.6µM* | 18.4µM*
N#C/C(=C\c1cc(Cl)cc(Cl)c1O)C(=O)NC1CCCCC1 | / | -16.7% | 7.3% | -9.2% | 20.6µM* | ?
